GSH bead fluor: compound fluoresces at 488/530 nm on GSH beads; GSH beads flow cytometry, compound fluorescence 488/530 nm; stronger effect = higher value; fluorescence (KMESF) at 10 µM; 190,000 compounds, 0.25% hits; in the data active = fluorescence above about 89;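 note: glutathione beads carrying GST-tagged Bcl family fusion proteins plus one bare bead set; values are compound well signal with DMSO vehicle wells as background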
RGS4-Gao reg: modulates binding of RGS4 to human Galphao | P09471 | Multiplexed bead flow cytometry; actives lie on both sides | binding response (% of control), % at 10 µM | 220,000 compounds, 0.33% hits | AID 1415; in the data active = binding response below about 49% or above about 150%; inactive = in between;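 note: fluorescent Galphao activated with aluminum fluoride binding bead-coupled RGS4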
Target sequence (P09471 whole entry, looked up): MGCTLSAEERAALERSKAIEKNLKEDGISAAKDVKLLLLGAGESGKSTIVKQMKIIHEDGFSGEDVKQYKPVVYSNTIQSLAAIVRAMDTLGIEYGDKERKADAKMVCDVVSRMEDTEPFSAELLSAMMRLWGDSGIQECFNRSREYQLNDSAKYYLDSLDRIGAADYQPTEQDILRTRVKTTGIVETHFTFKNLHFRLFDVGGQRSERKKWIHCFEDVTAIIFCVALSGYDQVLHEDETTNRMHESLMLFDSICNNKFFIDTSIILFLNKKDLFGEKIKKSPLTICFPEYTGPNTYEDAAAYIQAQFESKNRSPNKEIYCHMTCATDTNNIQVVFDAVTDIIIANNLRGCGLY
RGS7-Gao: regulators of human RGS7-Galphao interaction. 220,000 compounds, 0.35% hits. binding response (% of control), % at 10 µM. Multiplexed bead flow cytometry, RGS7-Galphao binding; actives lie on both sides. P09471. AID 1439; in the data active = binding response below about 49% or above about 150%; inconclusive = no clear call, values can overlap the other calls; inactive = in between;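 note: fluorescent Galphao held in activated GDP-AlF4 state binding bead-coupled RGS7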
RGS8-Gao: regulators of human RGS8-Galphao interaction. P09471. multiplexed bead flow cytometry, RGS8-Galphao binding; actives lie on both sides. response (percent of control binding), % at 10 µM. 220,000 compounds, 0.34% hits; in the data active = response below about 60% or above about 140%; inactive = in between;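 note: Galphao activated as the GDP aluminium fluoride complex binding bead-coupled RGS8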
Avidin bead fluor: compound fluoresces at 488/530 nm on avidin beads; compound fluorescence 488/530 nm, flow cytometry; stronger effect = higher value; 220,000 compounds, 0.38% hits; AID 1775; fluorescence (KMESF) at 10 µM; in the data active = fluorescence above about 47
RGS16-Gao HTS: regulators of human RGS16-Galphao interaction. O15492+P09471. bead-based flow cytometry RGS16-Galphao binding, fluorescence; actives lie on both sides. binding response (% of control), % at 10 µM. 220,000 compounds, 0.38% hits;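 note: Galphao activated by GDP with aluminum fluoride before binding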
RGS-Gao: regulators of human RGS4-Galphao interaction | RGS4–Galpha-o binding response, % at 10 µM | shares compounds with RGS16-Gao HTS | 1,600 compounds, 99% hits | multiplexed bead flow cytometry, RGS–Galpha-o binding | AID 1504;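 note: fluorescently labeled Galpha-o bound to GDP with aluminium fluoride binding biotinylated RGS beads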
Biotin-avidin: biotin-avidin bead binding disruption counter-screen; 1,700 tested, under 10 active; streptavidin beads, fluorescein-biotin binding, flow cytometry; inhibition, % at 10 µM; shares compounds with RGS16-Gao HTS;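 active = inhibition above 50%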;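 note: median green fluorescence of gated singlet beads compared with DMSO control wells; 0% = DMSO wells and 100% = complete loss of bead fluorescence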
RGS8-Gao single: confirmation of regulators of human RGS8-Galphao interaction. 1,700 compounds, 3% hits. shares compounds with RGS16-Gao HTS. bead-based flow cytometry RGS8-Galphao binding, fluorescence; actives lie on both sides. binding response (% of control), % at 10 µM; in the data active = binding response below about 72% or above about 130%; inactive = in between;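 note: Galphao activated as GDP AlF4 complex before binding bead RGS8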
RGS7-Gao single: RGS7-Galphao interaction regulation, single point confirmation; response (percent of control binding), % at 10 µM; 1,700 compounds, 7.8% hits; shares compounds with RGS16-Gao HTS; bead-based flow cytometry RGS7-Galphao binding; actives lie on both sides; in the data active = response below about 75% or above about 130%; inactive = in between;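 note: fluorescent Galphao activated with GDP and aluminum fluoride binding bead-coupled RGS7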
RGS16-Gao single: RGS16-Galphao interaction regulation, single point confirmation; shares compounds with RGS16-Gao HTS; bead-based flow cytometry, RGS16-Galphao binding; actives lie on both sides; response (% of control binding), % at 10 µM; 1,700 compounds, 4% hits; in the data active = response below about 74% or above about 130%; inactive = in between;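 note: Galphao activated as the GDP aluminium fluoride complex binding bead-coupled RGS16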
RGS4-Gao confirm: confirmation of regulators of human RGS4-Galphao interaction. shares compounds with RGS16-Gao HTS. RGS4-Galphao binding, multiplexed bead flow cytometry; actives lie on both sides. 1,700 compounds, 4% hits. AID 1840. binding response (% of control), % at 10 µM; in the data active = binding response below about 74% or above about 130%; inactive = in between
RGS19-Gao conf: RGS19-Galphao interaction regulation, single point confirmation; 1,700 compounds, 5% hits; response (percent of control binding), % at 10 µM; shares compounds with RGS16-Gao HTS; bead-based flow cytometry RGS19-Galphao binding; actives lie on both sides; in the data active = response below about 50% or above about 160%; inactive = in between;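 note: 100% = no compound control and 0% = blank background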
Target sequence (P09471 whole entry, looked up): as above
Target sequence (P49795 whole entry, looked up): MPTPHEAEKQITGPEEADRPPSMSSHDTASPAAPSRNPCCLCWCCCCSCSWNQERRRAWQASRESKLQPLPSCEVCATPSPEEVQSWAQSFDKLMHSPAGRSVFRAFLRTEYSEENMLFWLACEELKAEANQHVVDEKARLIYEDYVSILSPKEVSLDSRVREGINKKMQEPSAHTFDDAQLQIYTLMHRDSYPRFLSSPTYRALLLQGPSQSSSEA
* marks the source's active call; other numbers are inactive results; i = inactive; ? = inconclusive; · = not tested or not shown; [ ] = another dose, or the depositor's remark. The list is not random: actives were taken first. Their share in the collection is about 1.2%. Unless noted, the rule behind the calls is not given here.

SMILES	GSH bead fluor	RGS4-Gao reg	RGS7-Gao	RGS8-Gao	Avidin bead fluor	RGS16-Gao HTS	RGS-Gao	Biotin-avidin	RGS8-Gao single	RGS7-Gao single	RGS16-Gao single	RGS4-Gao confirm	RGS19-Gao conf
CCCCNC(C(=O)Nc1ccc(Cl)c([N+](=O)[O-])c1)c1ccccc1 (stereo unspecified)	18	102	103	103	7	107	·	·	·	·	·	·	·
COc1cccc(Nc2nnc(SCN3C(=O)c4ccccc4C3=O)s2)c1	13	122	130	153*[activator]	12	551	122*	1	103	101	100	102	106
O=C(CCN1CCOCC1)NNC(=O)/C(=C/c1ccccc1)NC(=O)c1ccccc1	10	43*	54	86	13	64	·	1	111	101	112	102	101
COC(=O)c1ccc(C(=O)OC)c(NC(=O)CSc2ccccn2)c1	21	107	157*[activator]	100	87*	101	107*	1	98	101	100	100	108
CC(C)(C)NC(=O)NC(=O)COC(=O)c1cccc(F)c1	24	90	94	94	4	88	·	·	·	·	·	·	·
Cc1cc(C)c2c(N)c(C(=O)NCC3CCCCC3)sc2n1	9	98	103	100	10	104	·	·	·	·	·	·	·
COC(=O)c1cc(NC(=O)c2ccccc2)c(=O)oc1/C=C/Nc1ccc(Oc2ccccc2)cc1	161*	215*[activator]	211*[activator]	114	80*	205*[activator]	·	-1	125*[activator]	399*[activator]	260*[activator]	284*[activator]	420*[activator]
O=C(O)/C=C/c1ccccc1Oc1ccccc1	30	162*[activator]	154*[activator]	138	88*	184	·	0	98	96	98	96	97
Cc1nnc(-c2cnn(-c3ccccc3)c2N)n1Cc1cccc(C(F)(F)F)c1	12	106	103	104	17	105	·	·	·	·	·	·	·
N#Cc1c(-c2ccccc2)nc(N2CCCCCC2)[nH]c1=O	52	86	88	82	3	15*	86*	0	101	104	104	103	95
CSCCC(NC(N)=O)C(=O)NCc1cccc(Cl)c1 (stereo unspecified)	6	109	105	109	7	126	·	·	·	·	·	·	·
O=C(O)CCSc1ncnc2sc(-c3ccccc3)cc12	·	262*[activator]	?	114	86*	236*[activator]	·	0	98	101	98	100	113
COc1ccc2c(c1OC)C(=O)N1N=C(c3ccc(F)cc3)CC21 (stereo unspecified)	17	97	99	101	10	98	·	·	·	·	·	·	·
Cc1ccc(N=Cc2c(O)[nH]c3ccccc23)c([N+](=O)[O-])c1	13	94	?	99	9	93	·	·	·	·	·	·	·
COc1ccc(S(=O)(=O)Nc2ccc(-n3cccc3)cc2)cc1	14	22*	?	14*	0	13*	·	-1	98	94	96	98	77
COc1cc(OC)cc(C(=O)N[C@H](C(=O)OCC(=O)Nc2ccc(F)c(F)c2F)C(C)C)c1	14	98	?	100	8	102	·	·	·	·	·	·	·
CCC(=O)NC(=S)NNC(=O)c1ccc(O)cc1	60	102	98	100	27	96	·	·	·	·	·	·	·
CCn1c(=O)c(C(=O)NCc2cccnc2)c(O)c2ccccc21	40	122	·	·	·	·	·	0	101	97	101	96	100
Cc1c(NC(=O)CNCc2ccc3c(c2)OCO3)c(=O)n(-c2ccccc2)n1C	·	101	?	105	8	106	·	·	·	·	·	·	·
COc1cccc(NC(=O)N2CCOCC2)c1	11	99	97	101	37	103	·	·	·	·	·	·	·
CC1CC(CCC(=O)NC(=S)Nc2ccc(S(N)(=O)=O)cc2)C(=O)O1 (stereo unspecified)	8	106	105	107	23	118	·	·	·	·	·	·	·
Cn1cccc1C1Nc2ccccc2NC2=C1C(=O)CC(C)(C)C2 (stereo unspecified)	7	60	58	58*	0	50	60*	1	102	99	103	103	101
NNc1nc2ccc(F)cc2s1	9	92	89	78	8	0.3*	92*	3	101	94	102	100	108
O=C(NCc1cccnc1)C(=O)NCC1OCCN1S(=O)(=O)c1cc(F)ccc1F (stereo unspecified)	·	206*[activator]	?	115	75*	200*[activator]	·	-1	100	95	96	95	124
Cc1cc(/C=C2\SC(=S)N(C)C2=O)c(C)n1-c1cccc(O)c1	·	96	?	102	6	99	·	·	·	·	·	·	·
SMILES	GSH bead fluor	RGS4-Gao reg	RGS7-Gao	RGS8-Gao	Avidin bead fluor	RGS16-Gao HTS	RGS-Gao	Biotin-avidin	RGS8-Gao single	RGS7-Gao single	RGS16-Gao single	RGS4-Gao confirm	RGS19-Gao conf
CCCCOc1ccc(-c2nc(SCC(N)=O)n[nH]2)cc1	16	100	100	101	9	103	·	·	·	·	·	·	·
COc1cc2c(C)nc3c(c(C)nn3-c3ccccc3)c2cc1OC	16	98	85	92	5	109	·	·	·	·	·	·	·
COCc1cc(C)nc(OCC(=O)N/N=C/c2ccc(O)cc2O)c1C#N	7	55	58	55*	11	31	55*	0	91	83	86	84	96
CCOC(=O)N1CCN(C(=O)C2CCN(C(=O)c3cc(OC)cc(OC)c3)CC2)CC1	9	123	130	134	6	205*[activator]	123*	1	101	100	101	100	112
O=C(Nc1ccccc1)N1CCCC1	41	·	·	·	·	·	·	2	97	97	98	96	88
O=C(OCc1cccc2ccccc12)c1ccc2c(=O)[nH]c(CN3CCOCC3)nc2c1	32	-138*	-54*	-2.4*	-6	-114*	·	2	98	98	101	101	96

Screens deposited in PubChem BioAssay by NMMLSC.
